Experimental data taken from the supplement of paper PMC13380429.

Test system: Vero E6 infected with SARS-CoV-2
Assay: inhibition of SARS-CoV-2 cytopathic effect; higher = more antiviral protection, active = above 15
Conditions: 48 h

Measured: inhibition of SARS-CoV-2 cytopathic effect

CC1(C)O[C@H]2CC(=O)OC[C@]23[C@H]2CC[C@@]4(C)[C@H](c5ccoc5)OC(=O)[C@H]5O[C@]54[C@]2(C)C(=O)C[C@@H]13 [limonin]
inactive: 1 nM -0.51% | 8.33 nM -0.42% | 100 nM -2.25% | 833.33 nM -1.69% | 10000 nM -2.49%

O=C1NC(=O)[C@@H](c2cn3c4c(cccc24)CCC3)[C@@H]1c1c[nH]c2ccccc12 [tivantinib]
inactive: 1 nM -0.36% | 8.33 nM -0.11% | 100 nM -2.57% | 833.33 nM -1.94% | 10000 nM 2.92%

CC1(C)NC(=O)N(c2ccc([N+](=O)[O-])c(C(F)(F)F)c2)C1=O [nilutamide]
inactive: 1 nM 3.3% | 8.33 nM 1.17% | 100 nM 0.03% | 833.33 nM -2.17% | 10000 nM 1.01%

Cc1ccccc1-n1c(CF)nc2ccc(N)cc2c1=O [afloqualone]
inactive: 1 nM -0.9% | 8.33 nM 0.95% | 100 nM -0.71% | 833.33 nM -0.49% | 10000 nM 1.46%

O=C(NCc1ccccc1)c1csc(Nc2ccncn2)n1 [thiazovivin]
inactive: 1 nM -2.48% | 8.33 nM 1.22% | 100 nM -1.94% | 833.33 nM -2% | 10000 nM -11.5%

CO[C@H]1/C=C/O[C@@]2(C)Oc3c(C)c(O)c4c(O)c(cc(O)c4c3C2=O)NC(=O)/C(C)=C\C=C\[C@H](C)[C@H](O)[C@@H](C)[C@@H](O)[C@@H](C)[C@H](OC(C)=O)[C@@H]1C [rifamycin-sv]
inactive: 1 nM 0.74% | 8.33 nM 1.12% | 100 nM 3.4% | 833.33 nM 4.53% | 10000 nM 2.73%

CCn1c(-c2nonc2N)nc2cnc(Oc3cccc(NC(=O)c4ccc(OCCN5CCOCC5)cc4)c3)cc21
inactive: 1 nM 3.5% | 8.33 nM 0.11% | 100 nM -2.86% | 833.33 nM -4.75% | 10000 nM -5.7%

Cc1csc2c(N[C@@H](C)CN3CCN(S(=O)(=O)c4ccc(Cl)c(Cl)c4)CC3)ncnc12 [LPA2-antagonist-1]
inactive: 1 nM -0.43% | 8.33 nM -0.37% | 100 nM 1.73% | 833.33 nM 1.34% | 10000 nM 5.53%

CC(CCc1ccc(O)cc1)NCC(O)c1ccc(O)cc1 (stereo not given) [ractopamine]
inactive: 1 nM -2.7% | 8.33 nM -0.49% | 100 nM -1.47% | 833.33 nM -0.11% | 10000 nM 1.53%

COc1cc2c(c(OC)c1OC)-c1ccc(OC)c(=O)cc1[C@@H](NC(C)=O)CC2 [colchicine]
inactive: 1 nM 2.74% | 8.33 nM 2.19% | 100 nM 0.8% | 833.33 nM -0.41% | 10000 nM 1.35%

Cc1ccc(F)cc1C(=O)Nc1ccc(C(=O)N2Cc3cccn3Cc3ccccc32)c(Cl)c1 [lixivaptan]
inactive: 1 nM -2.22% | 8.33 nM 2.67% | 100 nM 2% | 833.33 nM 1.18% | 10000 nM -0.31%

Cc1cc(N2CCN([C@@H]3CN[C@H](C(=O)N4CCSC4)C3)CC2)n(-c2ccccc2)n1 [teneligliptin]
inactive: 1 nM 0.52% | 8.33 nM 1.21% | 100 nM 1% | 833.33 nM 1.12% | 10000 nM -2.67%

C[C@@H]1C[C@H]2[C@@H]3C[C@H](F)C4=CC(=O)C=C[C@]4(C)[C@@]3(Cl)[C@@H](O)C[C@]2(C)[C@H]1C(=O)COC(=O)C(C)(C)C [clocortolone-pivalate]
inactive: 1 nM 0.49% | 8.33 nM 2.86% | 100 nM -2.33% | 833.33 nM 1.18% | 10000 nM -2.12%

O=C(CCCN1CCC(O)(c2ccc(Br)cc2)CC1)c1ccc(F)cc1 [bromperidol]
inactive: 1 nM 3.91% | 8.33 nM 3.53% | 100 nM 2.65% | 833.33 nM -0.17% | 10000 nM -3.61%

CC(C)Cn1cnc2c(N)nc3ccccc3c21 [imiquimod]
inactive: 1 nM 1.22% | 8.33 nM 1.42% | 100 nM -0.63% | 833.33 nM 2.38% | 10000 nM 0.63%

CC(=O)S[C@@H]1CC2=CC(=O)CC[C@]2(C)[C@H]2CC[C@@]3(C)[C@@H](CC[C@@]34CCC(=O)O4)[C@H]12 [spironolactone]
inactive: 1 nM -0.66% | 8.33 nM -0.55% | 100 nM -0.37% | 833.33 nM 3.98% | 10000 nM 6.39%

Cc1cc(-c2ccc(/N=N/c3ccc4c(S(=O)(=O)O)cc(S(=O)(=O)O)c(N)c4c3O)c(C)c2)ccc1/N=N/c1ccc2c(S(=O)(=O)O)cc(S(=O)(=O)O)c(N)c2c1O [evans-blue]
inactive: 1 nM -1.16% | 8.33 nM -4.89% | 100 nM 2.16% | 833.33 nM -0.35% | 10000 nM -17.6%

CN(C)CCOC(C)(c1ccccc1)c1ccccn1 (stereo not given) [doxylamine]
inactive: 1 nM -1.38% | 8.33 nM -0.13% | 100 nM -1.73% | 833.33 nM 1.53% | 10000 nM 1.43%

O=S(=O)(O)c1ccc(O)cc1 [4-phenolsulfonic-acid]
inactive: 1 nM -2.47% | 8.33 nM 0.25% | 100 nM 0.79% | 833.33 nM -2.18% | 10000 nM -0.48%

O=C(O)c1ccc(NC(=O)[C@H](Cc2ccc(O)cc2)NC(=O)c2ccccc2)cc1 [bentiromide]
inactive: 1 nM -1.4% | 8.33 nM 0.94% | 100 nM -1.51% | 833.33 nM -0.68% | 10000 nM 0.39%

CCCCC(=O)O[C@]1(C(=O)CO)[C@@H](C)C[C@H]2[C@@H]3CCC4=CC(=O)C=C[C@]4(C)[C@@]3(F)[C@@H](O)C[C@@]21C
inactive: 1 nM -3% | 8.33 nM -2.7% | 100 nM -2.96% | 833.33 nM -2.78% | 10000 nM -4.48%

Cc1ccc(=O)n(-c2ccccc2)c1 [pirfenidone]
inactive: 1 nM 3.93% | 8.33 nM 6.69% | 100 nM 3.96% | 833.33 nM 3.47% | 10000 nM 5.58%

Nc1cc(Cl)c(N=C2NCCN2)c(Cl)c1 [apraclonidine]
inactive: 1 nM -2.77% | 8.33 nM 1.32% | 100 nM -1.3% | 833.33 nM -1.26% | 10000 nM -0.76%

NCCC(Oc1ccc(C(F)(F)F)cc1)c1ccccc1 (stereo not given) [norfluoxetine]
inactive: 1 nM 1.01% | 8.33 nM 2.75% | 100 nM 1.92% | 833.33 nM -0.09% | 10000 nM -5.55%

O=C1c2ccccc2C(=O)c2ccccc21 [anthraquinone]
inactive: 1 nM -2.37% | 8.33 nM -0.48% | 100 nM -1.17% | 833.33 nM 1.54% | 10000 nM 0.18%

NC(=O)c1ccc[n+]([C@@H]2O[C@H](COP(=O)([O-])OP(=O)(O)OC[C@H]3O[C@@H](n4cnc5c(N)ncnc54)[C@H](O)[C@@H]3O)[C@@H](O)[C@H]2O)c1 [nadide]
inactive: 1 nM -2.68% | 8.33 nM -2.65% | 100 nM -0.81% | 833.33 nM -0.61% | 10000 nM -0.54%

CC[C@@H](C)CNCC(=O)N1CCc2sccc2[C@@H]1COc1cccc(C)c1
inactive: 1 nM 2.77% | 8.33 nM 3.61% | 100 nM 2.09% | 833.33 nM 1.08% | 10000 nM -6.12%

CC(C)(Oc1ccc(Cl)cc1)C(=O)O [clofibric-acid]
inactive: 1 nM 0.55% | 8.33 nM 2.02% | 100 nM 0.3% | 833.33 nM 2.45% | 10000 nM 2.22%

CC1=C(/C=C/C(C)=C/C=C/C(C)=C/C=C/C=C(C)/C=C/C=C(C)/C=C/C2=C(C)C(=O)[C@@H](O)CC2(C)C)C(C)(C)C[C@H](O)C1=O [astaxanthin]
inactive: 1 nM -9.22% | 8.33 nM -11% | 100 nM -9.1% | 833.33 nM -8.76% | 10000 nM -11.5%

O=P(O)(NCCCl)NCCCl [palifosfamide]
inactive: 1 nM 0.85% | 8.33 nM 0.49% | 100 nM 3.57% | 833.33 nM -1.07% | 10000 nM -7.07%

CC(C)NC[C@@H](C(=O)N1CCN(c2ncnc3c2[C@H](C)C[C@H]3O)CC1)c1ccc(Cl)cc1
inactive: 1 nM -0.34% | 8.33 nM -0.39% | 100 nM -0.29% | 833.33 nM 2.69% | 10000 nM 1.98%

O=C(CCCCCCC(=O)Nc1ccccc1)NO [vorinostat]
inactive: 1 nM -0.07% | 8.33 nM 0.67% | 100 nM -0.77% | 833.33 nM -5.85% | 10000 nM -23.6%

CC#C[C@@H](CC(=O)O)c1ccc(OCc2cccc(-c3ccc(C(F)(F)F)cc3)c2)cc1
inactive: 1 nM -0.29% | 8.33 nM 1.42% | 100 nM -0.33% | 833.33 nM 2.32% | 10000 nM 4.27%

CC(C)Oc1cccc(-n2c(CCc3c[nH]c4ccc(Br)cc34)nc3ccccc3c2=O)c1
inactive: 1 nM -1.06% | 8.33 nM 2.18% | 100 nM 2.14% | 833.33 nM 0.14% | 10000 nM 0.06%

c1cc(CN2CCCCC2)cc(OCCCNc2nc3ccccc3s2)c1 [zolantidine]
inactive: 1 nM 0.78% | 8.33 nM 3.51% | 100 nM 1.37% | 833.33 nM 4.09% | 10000 nM 4.6%

FC(F)(F)c1ccc(CNc2ccc(Cc3c[nH]c4ncccc34)cn2)cc1
inactive: 1 nM 3.02% | 8.33 nM 0.15% | 100 nM 0.15% | 833.33 nM -0.39% | 10000 nM -1.01%

CC(=C(CCOC(=O)C(C)C)SSC(CCOC(=O)C(C)C)=C(C)N(C=O)Cc1cnc(C)nc1N)N(C=O)Cc1cnc(C)nc1N (stereo in doubt) [sulbutiamine]
inactive: 1 nM 2% | 8.33 nM 2.05% | 100 nM 3.99% | 833.33 nM -4.07% | 10000 nM -4.54%
